# Numbering of substitutions follows the chain as printed.
# B1: CGTA (dsDNA)
# DNA 1: GCTATCTAGTGCTCAGTACGCACTGCGTAAGGAAACTTCTGGCAGGACCAGGTCATGAGATCGGAAGAGCACACGTCTGAACTCCAGTCA
# DNA 2: TGACTGGAGTTCAGACGTGTGCTCTTCCGATCTCATGACCTGGTCCTGCCAGAAGTTTCCTTACGCAGTGCGTACTGAGCACTAGATAGC
# RNA: AAUUUCUACUCUUGUAGAUAGGAAACUUCUGGCAGGACC
# B2: CGTC (dsDNA)
# DNA 1: B1 DNA 1 with A29C
# DNA 2: B1 DNA 2 with T62G
# RNA: B1 RNA
# B3: CTAA (dsDNA)
# DNA 1: B1 DNA 1 with G27T, T28A
# DNA 2: B1 DNA 2 with A63T, C64A
# RNA: B1 RNA
# B4: CTCA (dsDNA)
# DNA 1: B1 DNA 1 with G27T, T28C
# DNA 2: B1 DNA 2 with A63G, C64A
# RNA: B1 RNA
# B5: CTGA (dsDNA)
# DNA 1: B1 DNA 1 with G27T, T28G
# DNA 2: B1 DNA 2 with A63C, C64A
# RNA: B1 RNA
# B6: CGTG (dsDNA)
# DNA 1: B1 DNA 1 with A29G
# DNA 2: B1 DNA 2 with T62C
# RNA: B1 RNA
# B7: CTCC (dsDNA)
# DNA 1: B1 DNA 1 with G27T, T28C, A29C
# DNA 2: B1 DNA 2 with T62G, A63G, C64A
# RNA: B1 RNA
# B8: GAGA (dsDNA)
# DNA 1: B1 DNA 1 with C26G, G27A, T28G
# DNA 2: B1 DNA 2 with A63C, C64T, G65C
# RNA: B1 RNA
# Target: dAsCas12a Ultra (Acidaminococcus sp., UniProt U2UMQ6 1-1307, M537R;F870L;D908A;E993A;D1235A)
# Assay: Spec-seq (native PAGE EMSA with sequencing of bound and unbound); 25 mM Tris-HCl pH 7.4, 150 mM KCl, 5 mM MgCl2, 10% glycerol, 1 mM DTT, 40 ng/uL salmon sperm DNA; 400 nM Cas12a, 480 nM crRNA, 50 nM library, 37 C 1 h; native PAGE at room temperature; high values mean tight binding
# Conditions: protein: recombinant
row,Binder,binding signal
1,B1,-8.71 lnKA
2,B2,-8.54 lnKA
3,B3,-8.92 lnKA
4,B4,-8.8 lnKA
5,B5,-8.41 lnKA
6,B6,-9 lnKA
7,B7,-8.67 lnKA
8,B8,-8.96 lnKA

# Target: dAsCas12a E174R (Acidaminococcus sp., UniProt U2UMQ6 1-1307, E174R;D908A;E993A;D1235A)
# Assay: as above
# Conditions: protein: recombinant
row,Binder,binding signal
1,B1,-8.37 lnKA
2,B3,-8.64 lnKA
3,B4,-8.26 lnKA
4,B6,-8.98 lnKA
5,B7,-8.66 lnKA

# Target: dAsCas12a S542R (Acidaminococcus sp., UniProt U2UMQ6 1-1307, S542R;D908A;E993A;D1235A)
# Assay: as above
# Conditions: protein: recombinant
row,Binder,binding signal
1,B1,-8.4 lnKA
2,B2,-8.67 lnKA
3,B3,-8.47 lnKA
4,B4,-6.35 lnKA
5,B5,-8.41 lnKA
6,B6,-8.73 lnKA
7,B7,-4.85 lnKA
8,B8,-8.5 lnKA

# Target: d-enCas12a (Acidaminococcus sp., UniProt U2UMQ6 1-1307, E174R;S542R;K548R;D908A;E993A;D1235A)
# Assay: as above
# Conditions: protein: recombinant
row,Binder,binding signal
1,B1,-2.47 lnKA
2,B2,-2.67 lnKA
3,B3,-5.62 lnKA
4,B4,-1.97 lnKA
5,B5,-5.63 lnKA
6,B6,-4.4 lnKA
7,B7,-0.91 lnKA
8,B8,-5.82 lnKA

# Target: d-enCas12a-Ultra (Acidaminococcus sp., UniProt U2UMQ6 1-1307, E174R;S542R;K548R;M537R;F870L;D908A;E993A;D1235A)
# Assay: as above
# Conditions: protein: recombinant
row,Binder,binding signal
1,B1,-0.629 lnKA
2,B2,-0.615 lnKA
3,B3,-3.05 lnKA
4,B4,-0.439 lnKA
5,B5,-3.17 lnKA
6,B6,-1.51 lnKA
7,B7,-0.27 lnKA
8,B8,-3.42 lnKA

# Target: dAsCas12a K548R (Acidaminococcus sp., UniProt U2UMQ6 1-1307, K548R;D908A;E993A;D1235A)
# Assay: as above
# Conditions: protein: recombinant
row,Binder,binding signal
1,B2,-8.4 lnKA

# From PMC8222333, “AsCas12a ultra nuclease facilitates the rapid generation of therapeutic cell medicines”
